From the supplement of paper PMC4466140

B1: unnamed (peptide)
chain: FFRRSELYLPNSSKA
B2: unnamed (peptide)
chain: ILARAILTIPRVLDK
B3: unnamed (peptide)
chain: SKSRLLIELPEGFFT
B4: unnamed (peptide)
chain: QPQRTAPKPPISAPR

Biological target: AgAbp1
Experiment: SPOT peptide array binding signal intensity (averaged, normalized) (arbitrary units (background-subtracted, floor 0; scale differs between SH3 domains)); higher = stronger binding of the SH3 domain to the peptide
Outline: (§1)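 Peptides were synthetic 15-mers on cellulose membranes, with every cysteine replaced by serine. They were incubated overnight at 4°C with GST-SH3 domains from four yeast species at 10 μg/ml in TBS-based blocking buffer. Binding signal, the replicate-averaged normalized and background-subtracted spot intensity, is in arbitrary units that differ between domains.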

Binder | SPOT peptide array binding signal intensity
B1 | 2
B2 | 2
B3 | 2

Biological target: AgBbc1
Experiment: as above
Outline: as §1

Binder | SPOT peptide array binding signal intensity
B1 | 3.75
B2 | 50
B3 | 0.5

Biological target: AgBem1-D1
Experiment: as above
Outline: as §1

Binder | SPOT peptide array binding signal intensity
B1 | 31.5
B2 | 162
B3 | ≤ 0

Biological target: AgBzz1-D1
Experiment: as above
Outline: as §1

Binder | SPOT peptide array binding signal intensity
B1 | 26.5
B2 | 107
B3 | 59

Biological target: AgBzz1-D2
Experiment: as above
Outline: as §1

Binder | SPOT peptide array binding signal intensity
B1 | 22.5
B2 | 121
B3 | 78

Biological target: AgCyk3
Experiment: as above
Outline: as §1

Binder | SPOT peptide array binding signal intensity
B1 | ≤ 0
B2 | 11
B3 | 1

Biological target: AgFus1
Experiment: as above
Outline: as §1

Binder | SPOT peptide array binding signal intensity
B1 | 162
B2 | 1100
B3 | 322

Biological target: AgHof1
Experiment: as above
Outline: as §1

Binder | SPOT peptide array binding signal intensity
B1 | 25
B2 | 34.5
B3 | 18.5

Biological target: AgHse1
Experiment: as above
Outline: as §1

Binder | SPOT peptide array binding signal intensity
B1 | 1000
B2 | 500
B3 | 16

Biological target: AgLsb1
Experiment: as above
Outline: as §1

Binder | SPOT peptide array binding signal intensity
B1 | 1.75
B2 | 1.5
B3 | ≤ 0

Biological target: AgLsb4
Experiment: as above
Outline: as §1

Binder | SPOT peptide array binding signal intensity
B1 | 47.5
B2 | 1390
B3 | 46

Biological target: AgMyo5
Experiment: as above
Outline: as §1

Binder | SPOT peptide array binding signal intensity
B1 | 7.25
B2 | 1
B3 | ≤ 0

Biological target: AgNbp2
Experiment: as above
Outline: as §1

Binder | SPOT peptide array binding signal intensity
B1 | 11
B2 | 279
B3 | ≤ 0

Biological target: AgRvs167
Experiment: as above
Outline: as §1

Binder | SPOT peptide array binding signal intensity
B1 | 1.67
B2 | 12
B3 | 0.5

Biological target: AgSho1
Experiment: as above
Outline: as §1

Binder | SPOT peptide array binding signal intensity
B1 | 25
B2 | 516
B3 | ≤ 0

Biological target: AgSla1-D1-D2
Experiment: as above
Outline: as §1

Binder | SPOT peptide array binding signal intensity
B1 | 122
B2 | 58
B3 | 67

Biological target: AgSla1-D3
Experiment: as above
Outline: as §1

Binder | SPOT peptide array binding signal intensity
B1 | 5.5
B2 | 12
B3 | 0.25

Biological target: CaAbp1-D1
Experiment: as above
Outline: as §1

Binder | SPOT peptide array binding signal intensity
B1 | 70
B2 | 30
B3 | ≤ 0

Biological target: CaAbp1-D2
Experiment: as above
Outline: as §1

Binder | SPOT peptide array binding signal intensity
B1 | 51.5
B2 | 20
B3 | ≤ 0

Biological target: CaBbc1
Experiment: as above
Outline: as §1

Binder | SPOT peptide array binding signal intensity
B1 | 0.25
B2 | 68.5
B3 | 19.5

Biological target: CaBem1-D1
Experiment: as above
Outline: as §1

Binder | SPOT peptide array binding signal intensity
B1 | 9
B2 | 33.5
B3 | 8.5

Biological target: CaBzz1-D1
Experiment: as above
Outline: as §1

Binder | SPOT peptide array binding signal intensity
B1 | 95
B2 | 625
B3 | 82.5

Biological target: CaBzz1-D2
Experiment: as above
Outline: as §1

Binder | SPOT peptide array binding signal intensity
B1 | 32.2
B2 | 247
B3 | 18.8

Biological target: CaCyk3
Experiment: as above
Outline: as §1

Binder | SPOT peptide array binding signal intensity
B1 | ≤ 0
B2 | 35
B3 | ≤ 0

Biological target: CaFus1
Experiment: as above
Outline: as §1

Binder | SPOT peptide array binding signal intensity
B1 | 624
B2 | 1530
B3 | 1020

Biological target: CaHof1
Experiment: as above
Outline: as §1

Binder | SPOT peptide array binding signal intensity
B1 | ≤ 0
B2 | 2.25
B3 | ≤ 0

Biological target: CaHse1
Experiment: as above
Outline: as §1

Binder | SPOT peptide array binding signal intensity
B1 | 3
B2 | 130
B3 | 5.25

Biological target: CaLsb1
Experiment: as above
Outline: as §1

Binder | SPOT peptide array binding signal intensity
B1 | 0.5
B2 | 2.25
B3 | ≤ 0

Biological target: CaLsb4
Experiment: as above
Outline: as §1

Binder | SPOT peptide array binding signal intensity
B1 | 13
B2 | 62.5
B3 | ≤ 0

Biological target: CaMyo5
Experiment: as above
Outline: as §1

Binder | SPOT peptide array binding signal intensity
B1 | 14.2
B2 | 12.5
B3 | 117

Biological target: CaNbp2
Experiment: as above
Outline: as §1

Binder | SPOT peptide array binding signal intensity
B1 | 89
B3 | 34.5

Biological target: CaRvs167
Experiment: as above
Outline: as §1

Binder | SPOT peptide array binding signal intensity
B1 | 4.5
B3 | 1.83

Biological target: CaRvs167-3
Experiment: as above
Outline: as §1

Binder | SPOT peptide array binding signal intensity
B1 | 16.2
B3 | 51.8

Biological target: CaSho1
Experiment: as above
Outline: as §1

Binder | SPOT peptide array binding signal intensity
B1 | 318
B3 | 56.5

Biological target: CaSla1-D1-D2
Experiment: as above
Outline: as §1

Binder | SPOT peptide array binding signal intensity
B1 | ≤ 0
B3 | ≤ 0

Biological target: CaSla1-D3
Experiment: as above
Outline: as §1

Binder | SPOT peptide array binding signal intensity
B1 | ≤ 0
B3 | 22

Biological target: ScAbp1
Experiment: as above
Outline: as §1

Binder | SPOT peptide array binding signal intensity
B1 | 47
B3 | ≤ 0

Biological target: ScBbc1
Experiment: as above
Outline: as §1

Binder | SPOT peptide array binding signal intensity
B1 | ≤ 0
B3 | 1

Biological target: ScBem1-D1
Experiment: as above
Outline: as §1

Binder | SPOT peptide array binding signal intensity
B1 | 18
B3 | 11.5

Biological target: ScBzz1-D1
Experiment: as above
Outline: as §1

Binder | SPOT peptide array binding signal intensity
B1 | 11
B3 | 75.5

Biological target: ScBzz1-D2
Experiment: as above
Outline: as §1

Binder | SPOT peptide array binding signal intensity
B1 | 20
B3 | 125

Biological target: ScCyk3
Experiment: as above
Outline: as §1

Binder | SPOT peptide array binding signal intensity
B1 | 24
B3 | 7

Biological target: ScFus1
Experiment: as above
Outline: as §1

Binder | SPOT peptide array binding signal intensity
B1 | 206
B3 | 317

Biological target: ScHof1
Experiment: as above
Outline: as §1

Binder | SPOT peptide array binding signal intensity
B1 | 1
B3 | 1.5

Biological target: ScHse1
Experiment: as above
Outline: as §1

Binder | SPOT peptide array binding signal intensity
B1 | 1290
B3 | 89

Biological target: ScLsb1
Experiment: as above
Outline: as §1

Binder | SPOT peptide array binding signal intensity
B1 | 6.25
B3 | ≤ 0

Biological target: ScLsb2
Experiment: as above
Outline: as §1

Binder | SPOT peptide array binding signal intensity
B1 | 2
B3 | ≤ 0

Biological target: ScLsb3
Experiment: as above
Outline: as §1

Binder | SPOT peptide array binding signal intensity
B1 | 34.5
B3 | ≤ 0

Biological target: ScLsb4
Experiment: as above
Outline: as §1

Binder | SPOT peptide array binding signal intensity
B1 | 8
B3 | ≤ 0

Biological target: ScMyo3
Experiment: as above
Outline: as §1

Binder | SPOT peptide array binding signal intensity
B1 | 3.5
B3 | 1

Biological target: ScMyo5
Experiment: as above
Outline: as §1

Binder | SPOT peptide array binding signal intensity
B1 | 8.5
B3 | 0.5

Biological target: ScNbp2
Experiment: as above
Outline: as §1

Binder | SPOT peptide array binding signal intensity
B1 | 42.5
B3 | ≤ 0

Biological target: ScPex13
Experiment: as above
Outline: as §1

Binder | SPOT peptide array binding signal intensity
B1 | ≤ 0
B3 | ≤ 0

Biological target: ScRvs167
Experiment: as above
Outline: as §1

Binder | SPOT peptide array binding signal intensity
B1 | 3.17
B3 | 0.667

Biological target: ScSho1
Experiment: as above
Outline: as §1

Binder | SPOT peptide array binding signal intensity
B1 | 201
B3 | 145

Biological target: ScSla1-D1-D2
Experiment: as above
Outline: as §1

Binder | SPOT peptide array binding signal intensity
B1 | 12
B3 | ≤ 0

Biological target: ScSla1-D3
Experiment: as above
Outline: as §1

Binder | SPOT peptide array binding signal intensity
B1 | 0.5
B3 | 15

Biological target: SpAbp1-D1
Experiment: as above
Outline: as §1

Binder | SPOT peptide array binding signal intensity
B1 | 45
B3 | ≤ 0

Biological target: SpBbc1
Experiment: as above
Outline: as §1

Binder | SPOT peptide array binding signal intensity
B1 | ≤ 0
B3 | ≤ 0

Biological target: SpBzz1-D1
Experiment: as above
Outline: as §1

Binder | SPOT peptide array binding signal intensity
B1 | 111
B3 | 68.5

Biological target: SpBzz1-D2
Experiment: as above
Outline: as §1

Binder | SPOT peptide array binding signal intensity
B1 | ≤ 0
B3 | 0.25
B4 | 14.5

Biological target: SpCyk3
Experiment: as above
Outline: as §1

Binder | SPOT peptide array binding signal intensity
B1 | ≤ 0
B3 | 1
B4 | 0.5

Biological target: SpHof1
Experiment: as above
Outline: as §1

Binder | SPOT peptide array binding signal intensity
B1 | 65.2
B3 | 204
B4 | ≤ 0

Biological target: SpHof1-2
Experiment: as above
Outline: as §1

Binder | SPOT peptide array binding signal intensity
B1 | 6.75
B3 | 13.5
B4 | 7.5

Biological target: SpHof1-3
Experiment: as above
Outline: as §1

Binder | SPOT peptide array binding signal intensity
B1 | 455
B3 | 7.5
B4 | ≤ 0

Biological target: SpHse1
Experiment: as above
Outline: as §1

Binder | SPOT peptide array binding signal intensity
B1 | 552
B3 | 45.5
B4 | ≤ 0

Biological target: SpLsb1
Experiment: as above
Outline: as §1

Binder | SPOT peptide array binding signal intensity
B1 | 0.75
B3 | ≤ 0
B4 | ≤ 0

Biological target: SpLsb4
Experiment: as above
Outline: as §1

Binder | SPOT peptide array binding signal intensity
B1 | 7
B3 | ≤ 0
B4 | 27.5

Biological target: SpMyo1
Experiment: as above
Outline: as §1

Binder | SPOT peptide array binding signal intensity
B1 | 9
B3 | 0.5
B4 | 2550

Biological target: SpNbp2
Experiment: as above
Outline: as §1

Binder | SPOT peptide array binding signal intensity
B1 | 3
B3 | ≤ 0
B4 | 22.5

Biological target: SpPex13
Experiment: as above
Outline: as §1

Binder | SPOT peptide array binding signal intensity
B1 | 10
B3 | ≤ 0
B4 | 1

Biological target: SpRvs167
Experiment: as above
Outline: as §1

Binder | SPOT peptide array binding signal intensity
B1 | 6.67
B3 | 2
B4 | 2.33

Biological target: SpSla1-D1-D2
Experiment: as above
Outline: as §1

Binder | SPOT peptide array binding signal intensity
B1 | ≤ 0
B3 | ≤ 0
B4 | ≤ 0

Biological target: SpSla1-D3
Experiment: as above
Outline: as §1

Binder | SPOT peptide array binding signal intensity
B1 | 35
B3 | ≤ 0
B4 | ≤ 0
